# PubChem BioAssay
# A number with no mark means an inactive call. Entries that show only a call come without a potency. For some assays here: Potency and affinity values are given separately. Activity calls are given as the source filed them. Unless noted, how the calls were made is not given here.
# Columns and labels:
# [1] = antimalarial activity against Dd2 strain (AID 2302;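 active means growth inhibition above 50% at the single 2 µM test dose, taken to imply half-maximal potency below 2 µM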); details: P. falciparum Dd2 in RBCs, LDH growth readout, 72 h; at 2 µM; hits give high values
# [2] = HepG2 cytotoxicity, primary screen, cytotoxicity control for P. falciparum antimalarial project, cell-based, ATP luminescence (AID 2303;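 active means inhibition above 50%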); details: HepG2 viability, 24-48 h, at 10 µM, hits give high values
# [3] = molecular target: L-lactate dehydrogenase (Plasmodium falciparum (isolate CDC / Honduras)) (UniProt Q27743); test: PfLDH activity inhibition – cell lysate, 3D7 strain, counter-screen for P. falciparum growth inhibition project (AID 2304); details: P. falciparum 3D7 crude extract, LDH APAD/NBT absorbance; at 2 µM; hits give high values
# [4] = inhibition of 3D7 malaria parasite growth – strain 3D7 (AID 2306); details: P. falciparum 3D7 erythrocytic growth, LDH absorbance, 72 h; at 2 µM; hits give high values
# [5] = molecular target: Calcium-dependent protein kinase 1 (Plasmodium falciparum (isolate 3D7)) (UniProt P62344); test: PfCDPK1 kinase inhibitors, biochemical, TCAMS library (AID 1159585; cut-off not given, nearly all actives have IC50 up to about 0.98 µM;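 further: inhibitors leave more ATP so luminescence rises with inhibition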); details: recombinant PfCDPK1, Kinase-Glo ATP depletion luminescence
# [6] = molecular target: Plasmodium falciparum protein kinase 6 (PK6, PF3D7_1337100) (UniProt Q8IDW1); test: PfPK6 kinase inhibitors, biochemical, TCAMS library (AID 1159586); details: recombinant PfPK6, Kinase-Glo ATP depletion luminescence
# [7] = molecular target: Protein kinase 7 (PK7), Plasmodium falciparum 3D7 (PF3D7_0213400) (UniProt Q7YTF7); test: inhibition of Plasmodium PK7 catalytic activity – biochemical, TCAMS antimalarial set, Kinase-Glo luminescence (AID 1159587); details: recombinant PfPK7, Kinase-Glo ATP depletion luminescence
# [8] = molecular target: Calcium-dependent protein kinase 4 (Plasmodium falciparum (isolate 3D7)) (UniProt Q8IBS5); test: PfCDPK4 kinase inhibitors, biochemical, TCAMS library (AID 1159588; cut-off not given, nearly all actives have IC50 up to about 0.91 µM); details: recombinant PfCDPK4, Kinase-Glo ATP depletion luminescence
# Chain of Calcium-dependent protein kinase 4 (Plasmodium falciparum (isolate 3D7)) (Q8IBS5 whole entry, looked up): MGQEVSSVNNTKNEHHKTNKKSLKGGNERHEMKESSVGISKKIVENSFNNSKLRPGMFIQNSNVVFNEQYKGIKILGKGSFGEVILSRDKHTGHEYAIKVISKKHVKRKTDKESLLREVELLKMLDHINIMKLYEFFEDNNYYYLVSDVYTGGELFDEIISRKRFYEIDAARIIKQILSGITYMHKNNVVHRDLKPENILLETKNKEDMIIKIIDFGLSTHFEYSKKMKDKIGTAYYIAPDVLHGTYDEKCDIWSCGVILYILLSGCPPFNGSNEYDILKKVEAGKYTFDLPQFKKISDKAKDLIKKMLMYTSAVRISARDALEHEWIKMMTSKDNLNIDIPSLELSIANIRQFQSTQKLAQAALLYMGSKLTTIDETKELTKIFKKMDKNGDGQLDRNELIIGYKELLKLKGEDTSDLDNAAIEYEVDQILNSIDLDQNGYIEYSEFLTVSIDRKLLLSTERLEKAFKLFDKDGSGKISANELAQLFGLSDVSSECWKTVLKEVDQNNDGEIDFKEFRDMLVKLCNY
# Chain of Plasmodium falciparum protein kinase 6 (PK6, PF3D7_1337100) (Q8IDW1 1-305): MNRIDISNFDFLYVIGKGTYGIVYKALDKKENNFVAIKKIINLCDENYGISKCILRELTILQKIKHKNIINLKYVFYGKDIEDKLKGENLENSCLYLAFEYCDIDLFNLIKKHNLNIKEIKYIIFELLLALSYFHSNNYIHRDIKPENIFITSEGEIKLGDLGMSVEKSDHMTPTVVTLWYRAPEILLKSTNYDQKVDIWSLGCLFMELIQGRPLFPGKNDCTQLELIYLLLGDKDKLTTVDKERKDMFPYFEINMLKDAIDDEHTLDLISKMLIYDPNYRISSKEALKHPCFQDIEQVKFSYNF
# Chain of Protein kinase 7 (PK7), Plasmodium falciparum 3D7 (PF3D7_0213400) (Q7YTF7 1-343): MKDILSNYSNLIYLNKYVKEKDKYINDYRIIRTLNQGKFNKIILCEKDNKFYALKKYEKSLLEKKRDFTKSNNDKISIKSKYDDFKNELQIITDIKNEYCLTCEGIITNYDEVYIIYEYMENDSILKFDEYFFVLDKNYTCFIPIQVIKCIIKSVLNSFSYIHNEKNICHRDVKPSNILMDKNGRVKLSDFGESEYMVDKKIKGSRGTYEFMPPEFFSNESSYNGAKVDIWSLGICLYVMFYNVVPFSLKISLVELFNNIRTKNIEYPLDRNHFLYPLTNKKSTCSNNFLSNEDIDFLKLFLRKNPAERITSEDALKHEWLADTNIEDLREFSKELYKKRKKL
# Chain of L-lactate dehydrogenase (Plasmodium falciparum (isolate CDC / Honduras)) (Q27743 whole entry, looked up): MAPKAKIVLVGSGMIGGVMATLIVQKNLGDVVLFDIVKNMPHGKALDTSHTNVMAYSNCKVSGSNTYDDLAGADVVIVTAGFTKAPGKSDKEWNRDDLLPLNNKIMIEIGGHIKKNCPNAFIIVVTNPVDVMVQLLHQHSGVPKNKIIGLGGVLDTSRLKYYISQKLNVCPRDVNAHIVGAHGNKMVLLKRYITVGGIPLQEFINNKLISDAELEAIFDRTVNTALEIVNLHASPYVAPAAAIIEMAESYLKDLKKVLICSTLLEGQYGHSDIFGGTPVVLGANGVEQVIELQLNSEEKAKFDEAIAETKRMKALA
# Chain of Calcium-dependent protein kinase 1 (Plasmodium falciparum (isolate 3D7)) (P62344 whole entry, looked up): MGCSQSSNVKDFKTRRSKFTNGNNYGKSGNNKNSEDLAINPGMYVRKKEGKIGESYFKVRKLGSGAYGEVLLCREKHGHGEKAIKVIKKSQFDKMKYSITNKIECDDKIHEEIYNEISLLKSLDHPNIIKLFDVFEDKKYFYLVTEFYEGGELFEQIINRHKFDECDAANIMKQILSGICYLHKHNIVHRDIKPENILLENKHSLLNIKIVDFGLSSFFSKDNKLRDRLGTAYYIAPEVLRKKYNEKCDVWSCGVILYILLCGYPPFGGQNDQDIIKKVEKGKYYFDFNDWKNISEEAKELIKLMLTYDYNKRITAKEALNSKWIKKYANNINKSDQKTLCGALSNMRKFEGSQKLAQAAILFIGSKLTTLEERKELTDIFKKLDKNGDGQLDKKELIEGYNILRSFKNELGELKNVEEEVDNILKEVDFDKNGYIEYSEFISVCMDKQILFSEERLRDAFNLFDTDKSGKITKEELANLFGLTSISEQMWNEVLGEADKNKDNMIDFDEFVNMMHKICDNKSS
Compound,growth inhibition [1],inhibition [2],inhibition [3] [%],growth inhibition [4],outcome [5],outcome [6],outcome [7],outcome [8]
N#Cc1c(N2CCCCCC2)nc(N)c2c(N)nc3c(c12)CC(=O)N3c1ccc(F)cc1,91% (active),-7%,-1,97% (active),inactive,inactive,inactive,inactive
Cc1ccccc1C1CCN(C2CCC(NC(=O)c3ccc(-c4ccccc4F)o3)CC2)CC1 (stereo not given),66% (active),42%,1,99% (active),inactive,inactive,inactive,inactive
N#Cc1ccc(/C=C/C(=O)NCCCCCN2CCN(C(=O)Nc3ccc(Cl)c(C(F)(F)F)c3)CC2)cc1,-7%,42%,-1,94% (active),inactive,inactive,inactive,inactive
COc1ccc2nccc([C@@H](O)CN3CCC(NS(=O)(=O)c4cc(Br)c(Br)s4)CC3)c2c1,36%,14%,-2,92% (active),inactive,inactive,inactive,inactive
O=C(Nc1ccc(OC2CCN(Cc3ccc(F)cc3)C2)c(Cl)c1)c1ccccc1 (stereo not given),86% (active),11%,0,91% (active),inactive,inactive,inactive,inactive
Cc1c(Cl)cccc1S(=O)(=O)Nc1cccc(CCN2CCC(N3CCCCC3)CC2)c1,82% (active),38%,-1,101% (active),inactive,inactive,inactive,inactive
CC(C)(C)C(=O)Nc1c(-c2cc(=O)oc3cc4c(cc23)CCC4)oc2ccccc12,100% (active),-5%,3,101% (active),inactive,inactive,inactive,inactive
COc1ccc(CN2CCC(NCc3ccc(C(F)(F)F)cc3)CC2)cc1,-1%,37%,2,97% (active),inactive,inactive,inactive,inactive
CCc1cn2c3c(cc(C(=O)N[C@@H](Cc4cccc(Cl)c4)[C@H](O)CNC4CC4)cc13)N(C)S(=O)(=O)CC2,98% (active),10%,-1,98% (active),inactive,inactive,inactive,inactive
Cc1cccc2[nH]c(-c3cccc(-c4cccc(CNCc5ccccc5)c4)c3)nc12,56% (active),3%,-1,101% (active),inactive,inactive,inactive,inactive
O=C(NCc1cccc(F)c1)Nc1ccc(-c2cccc(-c3nc4ccc(F)cc4[nH]3)c2)cc1,2%,31%,7,88% (active),inactive,inactive,inactive,inactive
CCc1ccc(NC(=O)N(CCCn2ccnc2)Cc2csc(-c3ccc(CNCc4ccccc4)cc3)n2)cc1,39%,9%,3,103% (active),inactive,inactive,inactive,inactive
N#Cc1ccc(Sc2nnc(-c3ccccc3Cl)n2CC2CCCCC2)cc1[N+](=O)[O-],34%,30%,1,85% (active),inactive,inactive,inactive,inactive
COc1ccc(NC(=O)Nc2ccc(C)c(-c3ccc(C(=O)NCCN4CCCC4)cc3)c2)cc1,1%,18%,3,95% (active),inactive,inactive,inactive,inactive
CCCCCN1C(=O)C(c2ccccc2)(c2ccccc2)N=C1N,68% (active),18%,-1,97% (active),inactive,inactive,inactive,inactive
Fc1ccc2nc(-c3cccc(-c4cccc(CNCCN5CCNCC5)c4)c3)[nH]c2c1,4%,18%,-9,94% (active),inactive,inactive,inactive,inactive
NC(=O)c1ccc(-n2cnc3cc(F)ccc32)cc1OCc1ccccc1C(F)(F)F (tested in a mixture with another compound),93% (active),55% (active),3,97% (active),inactive,inactive,inactive,inactive
CSc1ccc(CN2CCC(NC(=O)c3ccc(-c4cccc(Cl)c4)s3)CC2)cc1,19%,75% (active),-2,86% (active),inactive,inactive,inactive,inactive
Cc1cccc2[nH]c(-c3cc(-c4cccc(Cl)c4)cnc3N)nc12,99% (active),32%,2,101% (active),inactive,inactive,inactive,inactive
NCCc1cccc(-c2cnc3[nH]cc(-c4ccc(C(=O)O)cc4)c3c2)c1,98% (active),4%,-2,99% (active),inactive,inactive,inactive,inactive

Compound,growth inhibition [1],inhibition [2],inhibition [3] [%],growth inhibition [4],outcome [5],outcome [6],outcome [7],outcome [8]
Cc1ccc(O)cc1Nc1c(C(N)=O)cnc2ccc(-c3cncs3)cc12,99% (active),21%,3,100% (active),inactive,inactive,inactive,inactive
COc1cc(Cc2cnc(N)nc2N)cc(OCC(C)(C)C(=O)O)c1OC,-4%,-3%,-2,89% (active),inactive,inactive,inactive,inactive
CC1CCc2sc(-c3nnc(SC(C)C(=O)NC4CC4)o3)cc2C1 (stereo not given),69% (active),5%,-4,83% (active),inactive,inactive,inactive,inactive
c1ccc(CNc2nc(NCCc3cnc[nH]3)nc(NCc3cccc4ccccc34)n2)cc1,1%,9%,-4,91% (active),inactive,inactive,inactive,inactive
CN(C)c1ccc(NC2=NC(C)(C)N=C(N)N2)cc1,5%,-1%,-4,95% (active),inactive,inactive,inactive,inactive
CCN(Cc1ccccc1)C1CCN(Cc2cc(Br)ccc2O)CC1,97% (active),6%,-1,97% (active),inactive,inactive,inactive,inactive
N#Cc1ccc(N2CCN(Cc3cccc(-c4cccc(-c5nc6ccc(C(F)(F)F)cc6[nH]5)c4)c3)CC2)nc1,50% (active),15%,6,99% (active),inactive,inactive,inactive,inactive
Cn1ncc2c3c(CCN4CCC(NCc5cc6c(cn5)OCC6)CC4)c(Cl)cnc3ccc21,0%,4%,2,94% (active),inactive,inactive,inactive,inactive
CCOc1ccc(Nc2nc(N)c3ccccc3n2)cc1,6%,28%,2,90% (active),inactive,inactive,inactive,inactive
CC(C)CNC(=S)N1CCCN(c2nc3ccc(Cl)cc3s2)CC1,11%,28%,-3,95% (active),inactive,inactive,inactive,inactive
CC(O)c1cccc(-c2ccc(Nc3ccnc4cc(-c5nccs5)ccc34)cc2)c1 (stereo not given),69% (active),31%,-1,91% (active),inactive,inactive,inactive,inactive
N#Cc1ccc(NC(=O)c2ccc(Cc3ccc4c(c3)CCN(C3CCC3)CC4)cn2)cc1,2%,66% (active),-4,91% (active),inactive,inactive,inactive,inactive
COc1cc2nc(N(C)CC3COc4ccccc4O3)nc(N)c2cc1OC (stereo not given),26%,11%,-1,94% (active),inactive,inactive,inactive,inactive
O=C(Nc1ccc(OC2CCN(Cc3ccc(F)cc3)C2)cc1)c1ccco1 (stereo not given),69% (active),-3%,-1,88% (active),inactive,inactive,inactive,inactive
CC(C)C1=C[C@H]2C[C@]3(C4OCCO4)[C@@H]4CC[C@@H](C)[C@H]4C[C@@]2(COCc2cccc(C#N)c2)[C@]13C(=O)OC(c1ccccc1)c1ccccc1,92% (active),-5%,8,88% (active),inactive,inactive,inactive,inactive
NC(=O)C1CCN(Cc2ccc(-c3ccc(-c4nc5ccc(C(F)(F)F)cc5[nH]4)cc3)cc2)CC1,90% (active),25%,-1,100% (active),inactive,inactive,inactive,inactive
c1cc(CN2CCN(c3ccncc3)CC2)cc(-c2cccc(-c3nc4ccccc4[nH]3)c2)c1,98% (active),35%,3,102% (active),inactive,inactive,inactive,inactive
O=C(NC1CCN(CCN2CCC(c3c[nH]c4ccccc34)CC2)CC1)c1ccc(-c2ccc(C(F)(F)F)cc2)cc1,100% (active),100% (active),4,99% (active),inactive,inactive,inactive,inactive
OC1CCN(c2cc(-c3ccccn3)nc(-c3ccccn3)n2)CC1,97% (active),43%,-2,83% (active),inactive,inactive,inactive,inactive
CC(C)N1CCC(Oc2ccc(CN3CCN(C(c4ccccc4)c4ccc(Cl)cc4)CC3)cc2)CC1 (stereo not given),46%,44%,4,97% (active),inactive,inactive,inactive,inactive
